Measured values from PubChem BioAssay.
Values without a mark were called inactive. The source made the active and inactive calls.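 Rule for the calls: active = thallium flux through the channel raised or lowered by more than 3 SD from vehicle-only wells, actives on both sides; inactive = the rest.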

Legend:
Assay in all cases: BK channel mutant inhibitors and activators – cell-based, U2OS BacMam, thallium flux, beta subunits, selectivity assay, profiling panel (AID 1259406);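 note: initial slope of Thallos dye fluorescence rise after thallium is added; log ratio against the mean of 0.3% DMSO vehicle wells on the same plate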
F380Y = conditions: U2OS BacMam BK variants, at 30 µM
F380Y/beta1 = conditions: U2OS BacMam BK variants, at 30 µM
F380Y/beta2Delta = conditions: U2OS BacMam BK variants, at 30 µM
F380Y/beta4 = conditions: U2OS BacMam BK variants, at 30 µM
[1] = molecular target: Calcium-activated potassium channel subunit alpha-1 (Homo sapiens) + Leucine-rich repeat-containing protein 26 (Homo sapiens) (UniProt Q12791+Q2I0M4); conditions: U2OS BacMam BK variants, F380Y/Slo1WT/gamma1, at 30 µM
Chain of Calcium-activated potassium channel subunit alpha-1 (Homo sapiens) + Leucine-rich repeat-containing protein 26 (Homo sapiens) (Q2I0M4 whole entry, looked up, one chain of several): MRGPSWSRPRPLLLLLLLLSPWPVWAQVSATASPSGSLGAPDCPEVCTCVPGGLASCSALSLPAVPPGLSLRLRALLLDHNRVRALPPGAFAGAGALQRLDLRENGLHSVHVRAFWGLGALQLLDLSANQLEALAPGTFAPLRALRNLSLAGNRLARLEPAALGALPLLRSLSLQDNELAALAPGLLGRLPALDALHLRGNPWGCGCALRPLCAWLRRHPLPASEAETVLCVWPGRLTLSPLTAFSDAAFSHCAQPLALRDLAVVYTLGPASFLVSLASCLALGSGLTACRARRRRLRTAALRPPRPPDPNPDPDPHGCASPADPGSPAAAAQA

R275C = conditions: U2OS BacMam BK variants, at 30 µM
R275C/beta1 = conditions: U2OS BacMam BK variants, at 30 µM
R275C/beta2Delta = conditions: U2OS BacMam BK variants, at 30 µM
R275C/beta4 = conditions: U2OS BacMam BK variants, at 30 µM
R275C/Slo1WT/beta2 = conditions: U2OS BacMam BK variants, at 30 µM

| Compound | log fold change Tl+ flux (F380Y) | log fold change Tl+ flux (F380Y/beta1) | log fold change Tl+ flux (F380Y/beta2Delta) | log fold change Tl+ flux (F380Y/beta4) | log fold change Tl+ flux [1] | log fold change Tl+ flux (R275C) | log fold change Tl+ flux (R275C/beta1) | log fold change Tl+ flux (R275C/beta2Delta) | log fold change Tl+ flux (R275C/beta4) | log fold change Tl+ flux (R275C/Slo1WT/beta2) |
| --- | --- | --- | --- | --- | --- | --- | --- | --- | --- | --- |
| Cc1nc(-c2ccc(C(F)(F)F)cc2)sc1CO | 0.0603 | 0.197 (active) | 0.0517 | 0.104 (active) | 0.156 (active) | 0.0174 | 0.0853 | 0.0843 (active) | 0.0953 (active) | 0.00529 |
| O=C(C(=NN=Cc1ccc2c(c1)OCO2)c1ccccc1)c1ccccc1 | -0.0112 | -0.00905 | -0.0268 | -0.0584 | -0.0678 | -0.163 (active) | -0.3 (active) | 0.000499 | -0.138 (active) | -0.0825 |
| Clc1ccc(-n2nnnc2-c2cccnc2)c(Cl)c1 | 0.0135 | -0.0393 | -0.0638 | 0.0275 | 0.00547 | 0.00315 | 0.0215 | -0.00811 | 0.00931 | 0.0349 |
| Cc1ccc(-c2nc(N=CNOC(=O)c3ccc([N+](=O)[O-])cc3)sc2C)cc1Cl | 0.0323 | 0.126 (active) | 0.0425 | 0.147 (active) | 0.102 | 0.00635 | 0.0986 | 0.13 (active) | 0.142 (active) | 0.0243 |
| C=CCNC(SC)=C(C#N)C(N)=O | -0.000365 | -0.02 | 0.0377 | -0.0612 | 0.0338 | -0.0174 | -0.038 | 0.00669 | -0.0131 | -0.00229 |
| NC1(C(=O)O)CCSCC1 | -0.0475 | 0.00895 | -0.0146 | 0.00194 | -0.0223 | -0.0154 | -0.0495 | 0.0435 | -0.00913 | -0.00295 |
| CC(C)(C)c1cc(-c2nc(-c3ccc(C(F)(F)F)cc3)no2)n(Cc2ccccc2)n1 | -0.0279 | -0.0164 | -0.0472 | 0.0114 | -0.0649 | 0.0485 | -0.0238 | -0.0138 | 0.0105 | 0.0318 |
| COc1cc(CCC(C)NC(=O)c2ccc(C)cc2)ccc1OC(=O)c1ccc(C)cc1 (stereo not given) | -0.0917 | -0.0646 | -0.0421 | -0.23 (active) | -0.115 (active) | -0.0349 | -0.0935 | -0.0312 | -0.0233 | 0.00819 |
| Fc1ccc(CCc2ccc(F)cc2)cc1 | -9.9e-05 | -0.0289 | 0.0449 | 0.0131 | 0.0118 | 0.0179 | 0.0162 | 0.0454 | 0.0168 | -0.0303 |
| O=S(=O)(c1ccc(-c2cc(C(F)(F)F)on2)s1)N1CCc2c([nH]c3ccc(F)cc23)C1 | 0.0233 | 0.0471 | 0.0355 | 0.0473 | 0.0308 | 0.0283 | -0.0189 | 0.0168 | -0.00429 | 0.00527 |
| O=c1[nH]cnc2scc(-c3cccs3)c12 | -0.0452 | -0.0118 | 0.0191 | 0.0165 | -0.0657 | -0.0434 | 0.00866 | -0.0381 | 0.0239 | -0.0542 |
| Cc1cc(C(=O)N2CCN(c3ncccc3C#N)CC2)no1 | -0.0195 | 0.00841 | -0.0191 | 0.032 | -0.00848 | 0.011 | 0.022 | 0.0483 | 0.00374 | 0.00615 |
| CCOC(=O)c1cc(NC(=O)CC(C)(C)CC(=O)O)ccc1N1CCCCC1 | 0.0551 | 0.0365 | 0.0312 | 0.0131 | -0.0575 | 0.0216 | 0.0587 | 0.0261 | 0.0168 | 0.00209 |
| COc1ccc(CCNC(=O)c2ccccc2NC(=O)c2ccccc2C)cc1OC | -0.0118 | -0.0452 | -0.0544 | -0.615 (active) | -0.381 (active) | -1.01 (active) | -0.839 (active) | -0.31 (active) | -0.582 (active) | -0.267 (active) |
| CCSc1n[nH]c(=S)s1 | -0.0724 | 0.0129 | 0.00494 | 0.00824 | -0.0169 | 0.0305 | -0.0034 | 0.0134 | 0.0178 | 0.00702 |
